These results are taken from PubChem BioAssay (NCI).

The panel holds about 83,000 compounds, 20% with a hit somewhere; the sample as a whole holds those more often.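 Negative percent growth values reflect cell death: -40 means 40% of the cells present at the start died, and -100 means all died.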 Values without a mark were called inactive. Calls of active or inactive are those of the source. Rule for the calls: active = growth percent below 10; inactive = the rest.

Some test systems named below: HCT-15 colon; HT29 colon; SNB-75 CNS; SNB-19 CNS; U251 CNS; PC-3 prostate; SK-MEL-5 melanoma; UACC-62 melanoma; LOX IMVI melanoma; SK-MEL-28 melanoma; SK-MEL-2 melanoma; EKVX NSCLC; SN12C renal; UO-31 renal; TK-10 renal; ACHN renal; CAKI-1 renal; A498 renal; CCRF-CEM leukemia; MOLT-4 leukemia.
Assay in all cases: NCI-60 one-dose screen, 48 h (100 = growth as untreated, 0 = no growth, -100 = all killed)
Conditions in all cases: 10 µM unless noted

As to `O=C1CCCCN1CCCCC#Cc1ccccc1C#Cc1ccc([N+](=O)[O-])cc1`, the growth in the assay with HCT-15 colon was 17.4%; in the assay on HT29 colon it was 28.4%; in the assay on SNB-75 CNS, 66.1%; with SNB-19 CNS, 70.2%; with U251 CNS, 28%; with PC-3 prostate, 31.9%. The growth was 3.34% (active) with SK-MEL-5 melanoma; 25.8% in the assay with UACC-62 melanoma; 6.11% (active) with LOX IMVI melanoma; 46.1% with SK-MEL-28 melanoma; 5.87% (active) with SK-MEL-2 melanoma; 74.8% in the assay on EKVX NSCLC. Further, the growth is 67.4% with SN12C renal; 7.05% (active) in the assay on UO-31 renal; 80.6% in the assay on TK-10 renal; 34% with ACHN renal; 58.4% with CAKI-1 renal; 59.7% in the assay with A498 renal. The growth in the assay with CCRF-CEM leukemia was 21.4%.

For `Cc1cnc(NC(=O)C(Cc2ccccc2)NC(=O)c2ccccc2)s1` (stereo unspecified), the growth in the assay on HCT-15 colon is 79.9%; in the assay with HT29 colon, 55%; in the assay with SNB-75 CNS, 83.6%; in the assay with SNB-19 CNS, 93.3%; with U251 CNS, 92.2%; with PC-3 prostate, 70.7%. Further, the growth is 25.5% in the assay on SK-MEL-5 melanoma; 62.2% in the assay with UACC-62 melanoma; 55.9% with LOX IMVI melanoma; 88.9% with SK-MEL-28 melanoma; 43.2% with SK-MEL-2 melanoma; 78.5% in the assay on EKVX NSCLC. Besides, the growth was 76.1% in the assay on SN12C renal; 26.7% with UO-31 renal; 79.2% with TK-10 renal; 68% in the assay on ACHN renal; 92.4% in the assay on CAKI-1 renal; 92.6% with A498 renal. The results for the growth in the assay with CCRF-CEM leukemia and in the assay on MOLT-4 leukemia were 81.3% and 40.8%, respectively.

`C#CCC1(c2ccc(F)c(F)c2)NS(=O)(=O)c2ccccc21` (stereo unspecified): the growth in the assay with HCT-15 colon is 103%; with HT29 colon it was 82.9%; in the assay on SNB-75 CNS, 99.1%; in the assay on SNB-19 CNS, 108%; in the assay on U251 CNS it was 96.4%; in the assay on PC-3 prostate, 91.8%. Further, the growth with SK-MEL-5 melanoma was 103%; with UACC-62 melanoma, 106%; in the assay with LOX IMVI melanoma it was 98%; in the assay on SK-MEL-28 melanoma it was 121%; with SK-MEL-2 melanoma, 91.2%; in the assay on EKVX NSCLC, 103%. Also, the growth in the assay on SN12C renal was 106%; with UO-31 renal, 86.4%; in the assay with TK-10 renal, 83.6%; in the assay on ACHN renal, 113%; with CAKI-1 renal, 94.4%; in the assay on A498 renal, 109%. The growth in the assay with CCRF-CEM leukemia was 99.2%; with MOLT-4 leukemia, 90%.

As for `CCN1C(=O)/C(=c2\sc3n(c2=O)C2C(NN=3)N(CC)C(=S)N2CC)c2ccccc21` (stereo unspecified), the growth was 100% in the assay on HCT-15 colon; 111% in the assay on HT29 colon; 84.6% with SNB-75 CNS; 97.2% in the assay with SNB-19 CNS; 97.3% in the assay with U251 CNS; 94% in the assay with PC-3 prostate. In addition, the growth in the assay on SK-MEL-5 melanoma is 103%; with UACC-62 melanoma it was 97.8%; with LOX IMVI melanoma, 98.4%; in the assay on SK-MEL-28 melanoma, 108%; in the assay with SK-MEL-2 melanoma it was 102%; in the assay with EKVX NSCLC it was 96.9%. The growth with SN12C renal was 99.4%; with UO-31 renal it was 81.2%; in the assay with TK-10 renal, 133%; with ACHN renal, 100%; in the assay with CAKI-1 renal it was 76%; with A498 renal, 91.5%.

On to `O=S(=O)(NCCCNc1cc(-c2cn(-c3ccccc3)nc2-c2cccc(O)c2)ccn1)c1ccc(Br)cc1`, for which the growth in the assay on HCT-15 colon was -18.7% (active); with HT29 colon, -24.4% (active); with SNB-75 CNS, 25.8%; with SNB-19 CNS, 27.3%; in the assay with U251 CNS, 4.89% (active); in the assay with PC-3 prostate it was 4.26% (active). Also, the growth in the assay on SK-MEL-5 melanoma was -56.3% (active); with UACC-62 melanoma, -5.16% (active); in the assay on LOX IMVI melanoma, -29.5% (active); with SK-MEL-28 melanoma, -36.2% (active); in the assay on SK-MEL-2 melanoma it was -5.21% (active); in the assay with EKVX NSCLC, 30.5%. Moreover, the growth was 16.5% with SN12C renal; 3.1% (active) with UO-31 renal; 32.2% in the assay with TK-10 renal; 10.2% in the assay with ACHN renal; 13% in the assay on CAKI-1 renal; 25.2% with A498 renal. The growth with CCRF-CEM leukemia is 12.2%; with MOLT-4 leukemia, -5.44% (active).

As for `COc1ncc(-c2ccc3ncnc(Nc4cccc(Cl)c4)c3c2)cc1NS(=O)(=O)C1CC1`, the growth with HCT-15 colon was 27.6%; with HT29 colon, 29.7%; in the assay with SNB-75 CNS it was -1.09% (active); with SNB-19 CNS it was 49.7%; with U251 CNS, 59.9%; in the assay on PC-3 prostate, 24.4%. The growth is 37.3% in the assay with SK-MEL-5 melanoma; 25.1% in the assay on UACC-62 melanoma; 34.8% in the assay with LOX IMVI melanoma; 39.4% in the assay on SK-MEL-28 melanoma; 36.5% with SK-MEL-2 melanoma; 12.3% with EKVX NSCLC. The growth in the assay on SN12C renal is 31.2%; in the assay on UO-31 renal it was 22.5%; with TK-10 renal, 1.03% (active); in the assay with ACHN renal, 23.9%; with CAKI-1 renal, 27.8%; with A498 renal, 15.7%. Further, the growth in the assay on CCRF-CEM leukemia was 33.2%.

Turning to `O=C1Nc2cc(Cl)ccc2Oc2cc(Oc3ccccc3)ccc21`, the growth in the assay on HCT-15 colon was 46.7%; in the assay with HT29 colon, 17.4%; in the assay on SNB-75 CNS, 50.9%; with SNB-19 CNS it was 72.7%; in the assay on U251 CNS, 74.1%; in the assay on PC-3 prostate, 75.2%. For the same compound, the growth in the assay on SK-MEL-5 melanoma was 34.5%; in the assay with UACC-62 melanoma it was 59.6%; in the assay with LOX IMVI melanoma, 51.5%; with SK-MEL-28 melanoma, 71%; in the assay on SK-MEL-2 melanoma, 48%; in the assay with EKVX NSCLC, 72%. Also, the growth in the assay on SN12C renal was 68%; in the assay on UO-31 renal it was 53.4%; with TK-10 renal, 78%; in the assay with ACHN renal, 83.7%; in the assay with CAKI-1 renal it was 51%; in the assay with A498 renal, 67.1%. Besides, the growth is 54.6% in the assay on CCRF-CEM leukemia and 45.9% with MOLT-4 leukemia.

Take `Cc1ccnc2nc(C(=O)OCC(=O)Nc3ccc(-c4ccccc4)cc3)nn12`: the growth with HCT-15 colon was 105%; in the assay on HT29 colon, 108%; in the assay with SNB-75 CNS it was 95%; with SNB-19 CNS, 103%; in the assay with U251 CNS, 101%; in the assay with PC-3 prostate, 102%. Further, the growth with SK-MEL-5 melanoma is 105%; in the assay on UACC-62 melanoma, 116%; in the assay with LOX IMVI melanoma, 99%; in the assay on SK-MEL-28 melanoma, 110%; with SK-MEL-2 melanoma, 77.3%; in the assay with EKVX NSCLC it was 104%. Besides, the growth was 102% in the assay with SN12C renal; 62.8% in the assay with UO-31 renal; 118% with TK-10 renal; 107% in the assay on ACHN renal; 91% in the assay on CAKI-1 renal; 105% with A498 renal. The growth with CCRF-CEM leukemia is 91.6%; with MOLT-4 leukemia, 65%.
